# Bioassay records as filed in PubChem.
# LMP1 NFkB inh: EBV LMP1-driven NF-kappaB luciferase reporter inhibitors, primary screen, cell-based, luminescence, single point; LMP1-induced NF-kappaB luciferase reporter cells; AID 504558, 2011; actives 0.69% (n = 350,000); inhibition, % at 12.5 µM; in the data active = inhibition above about 41%
# TRPM1 prom inh: inhibitors of MITF-dependent TRPM1 promoter reporter, primary screen, cell-based, SK-MEL-5, single point, luciferase; inhibition, % at 12.5 µM; SK-MEL-5 TRPM1 promoter luciferase, 24 h; actives 0.83% (n = 330,000);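 active = mean inhibition across replicates of 60% or more, whatever share of single replicates reaches that level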
# Peg3 promoter: Peg3 promoter-driven luciferase inhibitors, primary screen, cell-based, HeLa, luciferase luminescence; AID 588405, 2011; inhibition, % at 20 µM; HeLa PEG-Prom luciferase reporter, overnight; actives 1.7% (n = 360,000);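 active = inhibition of at least 50% at 20 µM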
# TROY signal inh: inhibitors of TROY-driven NF-kB signaling, primary screen, Q293 LMP1-TROYcd cells, NF-kB luciferase, uHTS; Q293 LMP1-TROYcd NF-kB luciferase reporter, 4 h; inhibition, % at 10 µM; actives 0.98% (n = 360,000); AID 1347056, 2019;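 active = compounds whose plate-normalised and pattern-corrected inhibition of the luciferase reporter signal at the single screening dose is 50% or more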
# TWEAK Fn14 block: inhibitors of TWEAK-Fn14 signaling, primary screen, luciferase reporter cells, uHTS; TWEAK-stimulated Fn14 reporter cells, luciferase luminescence, 8 h; inhibition, % at 10 µM; actives 2% (n = 360,000); AID 1159606, 2016; in the data active = inhibition above about 50%
# HIF-2a inh: HIF-2a reporter inhibitors, primary screen, luminescence, 786-0 RCC cells; actives 0.72% (n = 360,000); inhibition, % at 18.8 µM; AID 624352, 2012; 786-0 RCC cells HIF-2a reporter, luciferase luminescence, overnight;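 active = inhibition of the luminescence signal of 40% or more relative to plate controls, in a single-dose primary screen at 18.75 µM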
# Mdm2 MdmX conf: retested Mdm2-MdmX interaction blockers, confirmation, cell-based, luminescence, single concentration, set 2. shares compounds with HIF-2a inh. inhibition, % at 8 µM. actives 99% (n = 740). AID 504601, 2011. SaOS-2 split-luciferase Mdm2/MdmX complementation;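 active = mean inhibition of the luminescence signal across two replicates at or above 26 percent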
# Target sequence (O15151 whole entry, looked up): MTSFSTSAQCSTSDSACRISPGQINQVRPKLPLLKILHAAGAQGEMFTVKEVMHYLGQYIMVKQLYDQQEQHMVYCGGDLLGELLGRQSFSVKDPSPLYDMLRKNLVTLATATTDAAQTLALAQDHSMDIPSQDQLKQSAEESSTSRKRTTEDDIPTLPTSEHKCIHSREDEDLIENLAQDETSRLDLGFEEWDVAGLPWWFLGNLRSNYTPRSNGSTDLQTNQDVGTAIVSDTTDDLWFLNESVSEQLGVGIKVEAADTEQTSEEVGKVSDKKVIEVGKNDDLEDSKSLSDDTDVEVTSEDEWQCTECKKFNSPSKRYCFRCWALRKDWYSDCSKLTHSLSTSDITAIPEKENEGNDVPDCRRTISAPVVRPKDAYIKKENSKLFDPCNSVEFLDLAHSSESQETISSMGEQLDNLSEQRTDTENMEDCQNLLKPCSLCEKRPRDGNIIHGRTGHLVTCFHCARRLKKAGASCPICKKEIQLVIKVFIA
# Target sequence (Q00987 whole entry, looked up): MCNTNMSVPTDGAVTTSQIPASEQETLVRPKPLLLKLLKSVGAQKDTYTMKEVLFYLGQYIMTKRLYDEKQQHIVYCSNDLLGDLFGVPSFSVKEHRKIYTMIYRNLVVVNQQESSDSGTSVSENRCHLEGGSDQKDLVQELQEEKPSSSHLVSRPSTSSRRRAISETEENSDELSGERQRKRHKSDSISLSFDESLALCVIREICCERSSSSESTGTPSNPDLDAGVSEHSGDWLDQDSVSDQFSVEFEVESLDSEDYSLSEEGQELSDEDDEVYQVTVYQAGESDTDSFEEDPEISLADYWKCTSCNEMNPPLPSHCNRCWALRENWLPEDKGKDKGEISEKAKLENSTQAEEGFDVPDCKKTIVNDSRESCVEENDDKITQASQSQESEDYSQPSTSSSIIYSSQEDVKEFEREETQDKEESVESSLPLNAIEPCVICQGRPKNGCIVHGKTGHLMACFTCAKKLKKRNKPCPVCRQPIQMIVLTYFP
# HIF-2a inh conf: HIF-2a reporter inhibitor retest, confirmation, luminescence, 786-0 RCC cells; HIF-2a luciferase reporter luminescence, overnight; shares compounds with HIF-2a inh; actives 56% (n = 1,800); inhibition, % at 18.8 µM;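 active = mean inhibition across four replicates of at least 40 percent at the single tested concentration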
# HIF-1a counter: HIF-1a luciferase reporter signal reduction – MiaPaCa-2 cells, single concentration, counter-screen for HIF-2a inhibitor project, confirmation | MiaPaCa-2 HIF-1a luciferase reporter, desferoxamine, overnight | actives 72% (n = 1,800) | AID 651589, 2012 | inhibition, % at 18.8 µM | shares compounds with HIF-2a inh;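 active = mean inhibition of the reporter signal across four replicates at the single tested dose of 50% or more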
# A number is an active result; i = inactive; nt = not tested or not shown; ! = a repeat was not active. In the library only some 4% were active in any assay of this set; here they are far more common.
SMILES,LMP1 NFkB inh,TRPM1 prom inh,Peg3 promoter,TROY signal inh,TWEAK Fn14 block,HIF-2a inh,HIF-2a inh conf,HIF-1a counter,others
CCN1CCN(Cc2ccc(NC(=O)c3cc(NC(=O)c4cncc(-c5ccc(C#N)cc5)c4)cc(OC)c3)cc2C(F)(F)F)CC1,i,97,106,i,i,89!,i,98,
CC(C)COc1ccc(C(=S)N2CCCC2)cc1,i,i,i,i,i,57,58,i,
NC(Cc1ccccc1)c1csc(NC(=O)c2cccc(OC(F)(F)F)c2)n1 (stereo not drawn),nt,nt,99,i,i,65,i,106,
CCCOc1ccc(F)cc1-c1cc(C(=O)Nc2ccc(C(C)C)cc2)[nH]n1,nt,nt,i,i,i,i,nt,nt,
COc1ccc(C2CC(c3ccc(Cl)cc3)=NN2C(C)=O)cc1 (stereo not drawn),i,i,i,i,i,i,nt,nt,
CC1CCC(NC(=O)CSc2nncn2C)CC1 (stereo not drawn),i,i,i,i,i,i,nt,nt,
O=C(COC(=O)c1ccc(NS(=O)(=O)c2ccc(F)c(F)c2)cc1)NCC1CCCO1 (stereo not drawn),i,i,i,i,i,45,i,i,
O=C(Nc1c(Cl)ccc2nsnc12)c1ccc([N+](=O)[O-])o1,i,89,90,i,i,60,i,100,
Clc1nc2c(-c3ccccc3)nnn2c2ccccc12,i,i,103,i,i,i,nt,nt,Mdm2 MdmX conf=103
O=C(Nc1cccc(Cl)c1)Nc1nnc(-c2ccncc2)s1,i,i,i,50,76,i,nt,nt,Mdm2 MdmX conf=102
CCOC(=O)COc1ccc(S(=O)(=O)N2CCc3ccccc3C2)cc1,i,i,i,i,i,44,i,i,
CCc1ccc(/C=C/C(=O)c2ccc(N3CCOCC3)cc2)cc1,i,i,i,i,i,i,nt,nt,
O=C1CN(C(=O)Cn2ncc(Cl)c(Cl)c2=O)c2ccccc2N1,i,93,103,70,94,96,i,106,
CSC(=Nc1ccccc1)N=C(SCc1ccccc1)N(C)C,i,116,96,i,80,83,74,107,
COc1ccc(C(=O)Nc2cc(OC)c(NC(=O)Nc3ccccc3)cc2OC)cc1,i,nt,i,i,i,i,nt,nt,
CCOC(=O)C1CCN(Cc2cc(=O)oc3c(C)c(C)ccc23)CC1,i,i,i,i,i,57,78,i,
Cc1ccc(OCC(=O)Nc2ccc(S(=O)(=O)N(C)C3CCN(C)CC3)cc2)c(C)c1,i,i,i,i,i,i,nt,nt,
Cc1ccc(C(=O)NNC(=O)Cc2nc3nc(C)cc(C)n3n2)cc1,nt,i,i,i,i,i,nt,nt,
COC(=O)COc1ccc(S(=O)(=O)N2CCN(c3ccccc3F)CC2)cc1C,i,i,i,i,i,53,i,i,
O=C(NCc1ccco1)c1nc2c(nnn2Cc2ccccc2Cl)c(=O)[nH]1,i,72,94,85,85,45,57,106,
COc1cc2c(cc1OC)C(c1ccccc1)N(C(=O)CCl)CC2 (stereo not drawn),i,93,102,i,i,93,99,106,
COCCNC(=O)C1(C)CCCN(C(=O)c2ccco2)C1 (stereo not drawn),nt,nt,i,i,i,i,nt,nt,
CCOC(=O)C1=CCN(S(=O)(=O)c2ccc(F)cc2)C1c1ccc(Cl)c(Cl)c1 (stereo not drawn),nt,nt,nt,nt,nt,i,nt,nt,
COc1cc(C(=O)Nc2ccc3c(c2)Cc2ccccc2-3)cc(OC)c1OC,i,i,i,i,i,i,nt,nt,
O=C(/C=C/c1ccccc1)/C=C/c1ccccc1,i,79,110,i,90,94,i,103,
SMILES,LMP1 NFkB inh,TRPM1 prom inh,Peg3 promoter,TROY signal inh,TWEAK Fn14 block,HIF-2a inh,HIF-2a inh conf,HIF-1a counter,others
C=CCNC(=O)/C(C#N)=C/c1ccc(OS(=O)(=O)c2ccc(C)cc2)c(OC)c1,i,i,i,i,i,59,46,97,
CCCS(=O)(=O)NC(=O)C1(C)CCN(C(=O)c2ccco2)C1 (stereo not drawn),nt,nt,i,i,i,i,nt,nt,
CC1Sc2ccc(S(=O)(=O)CCC(=O)N3CCN(c4cccc(Cl)c4)CC3)cc2NC1=O (stereo not drawn),i,i,i,i,i,i,nt,nt,
CCOc1ccc(-n2c(-c3ccccc3)c[n+]3c2CCC3)cc1,i,i,i,i,i,i,nt,nt,
Cc1csc(NC(C)c2nc3cc(Cl)c(N4CCCCC4)cc3n2CCOCCO)n1 (stereo not drawn),i,i,i,i,i,i,nt,nt,
Cc1nn(-c2ccccc2)c(Cl)c1/C=N/Nc1ccc(Cl)c(C(=O)O)c1,i,i,i,i,i,61,56,i,
CCOc1ccc(N2CC(C(=O)N3CCCCCC3)CC2=O)cc1 (stereo not drawn),i,i,i,i,i,i,nt,nt,
C#CCN(C[C@@H]1[C@@H](OC(=O)NCc2ccccc2F)[C@@H](OC(=O)NCc2ccccc2F)Cn2c(=O)ccc(=O)n21)S(=O)(=O)c1ccc(C)cc1,61,nt,97,61,107,95,97,106,
COc1ccc(N=C2S/C(=C\c3ccc(Cl)c([N+](=O)[O-])c3)C(=O)N2CCN(C)C)cc1,i,i,105,81,60,79,i,101,
N#C/C(=C\C=C\c1ccccc1[N+](=O)[O-])C(=O)NCc1ccccc1,i,69,105,i,88,81,61,102,
CCn1c(Cl)c(C=O)s/c1=N\S(=O)(=O)c1ccccc1,i,98,105,i,99,95,99,105,Mdm2 MdmX conf=103
O=C(NCCCN1CCOCC1)c1cc(-c2ccc(Br)cc2)on1,i,i,i,i,i,58,i,62,
O=C(Nc1cccc(NC(=O)c2cc([N+](=O)[O-])ccc2Cl)n1)c1cc([N+](=O)[O-])ccc1Cl,i,i,93,i,i,84,i,102,Mdm2 MdmX conf=100
Cc1ccc(Cn2ccsc2=NC(=O)CCl)cc1,i,i,i,i,i,i,nt,nt,Mdm2 MdmX conf=103
CCc1ccc(/C(C)=N/NC(=O)c2ccc(-n3cnnn3)cc2)cc1,i,i,i,i,i,i,nt,nt,
COC(=O)c1ccc(Sc2nnnn2-c2ccccc2)c([N+](=O)[O-])c1,i,i,i,i,84,40,i,i,
O=C1C(=O)c2ccc(-c3ccccc3)cc2-c2ccccc21,91,104,101,83,107,93,nt,nt,Mdm2 MdmX conf=103
CC1CCN(CCCn2c(SCC(=O)Nc3ccccc3Cl)nc3ccccc3c2=O)CC1,i,i,i,i,i,i,nt,nt,
COC(=O)NC1CC2C=CC1C1C=CC21 (stereo not drawn),i,nt,i,i,i,i,nt,nt,
COC[C@H]1CCCN1[C@H]1CS(=O)(=O)N[C@@H]1COCc1ccccc1,nt,nt,i,i,i,i,nt,nt,
OC[C@@H]1CN(Cc2ccc(F)cc2)C[C@H](n2cnc3c(Nc4ccccc4)ncnc32)O1,nt,nt,i,i,i,i,nt,nt,
